In the library only some 5.8% were active in any assay of this set; here they are far more common.
uPA surface inh: cell surface uPA generation inhibition; cell surface uPA generation assay, qHTS; Potency, µM (doses to about 38.3 µM), most hits filed as inhibitors; hit rate 0.31% among 330,000; active = well fitted inhibition curve with a large enough effect; inconclusive = small, poorly fitted or top-dose-only effect; inactive = no such curve, though single readings can be large or run the other way; tested in mouse RAW 264.7 cells; also: nearly all actives have a fitted effect of over 55% in size
TRPV1 PAM: human TRPV1 potentiation; Q8NER1; TRPV1-expressing cells, Fluo-8 calcium influx, capsaicin EC20 potentiation; potentiation, % at 8.33 µM; hit rate 0.02% among 320,000; AID 540277; in the data active = potentiation above about 80%; inconclusive = between about 30% and that limit
Target sequence (Q8NER1 whole entry, looked up): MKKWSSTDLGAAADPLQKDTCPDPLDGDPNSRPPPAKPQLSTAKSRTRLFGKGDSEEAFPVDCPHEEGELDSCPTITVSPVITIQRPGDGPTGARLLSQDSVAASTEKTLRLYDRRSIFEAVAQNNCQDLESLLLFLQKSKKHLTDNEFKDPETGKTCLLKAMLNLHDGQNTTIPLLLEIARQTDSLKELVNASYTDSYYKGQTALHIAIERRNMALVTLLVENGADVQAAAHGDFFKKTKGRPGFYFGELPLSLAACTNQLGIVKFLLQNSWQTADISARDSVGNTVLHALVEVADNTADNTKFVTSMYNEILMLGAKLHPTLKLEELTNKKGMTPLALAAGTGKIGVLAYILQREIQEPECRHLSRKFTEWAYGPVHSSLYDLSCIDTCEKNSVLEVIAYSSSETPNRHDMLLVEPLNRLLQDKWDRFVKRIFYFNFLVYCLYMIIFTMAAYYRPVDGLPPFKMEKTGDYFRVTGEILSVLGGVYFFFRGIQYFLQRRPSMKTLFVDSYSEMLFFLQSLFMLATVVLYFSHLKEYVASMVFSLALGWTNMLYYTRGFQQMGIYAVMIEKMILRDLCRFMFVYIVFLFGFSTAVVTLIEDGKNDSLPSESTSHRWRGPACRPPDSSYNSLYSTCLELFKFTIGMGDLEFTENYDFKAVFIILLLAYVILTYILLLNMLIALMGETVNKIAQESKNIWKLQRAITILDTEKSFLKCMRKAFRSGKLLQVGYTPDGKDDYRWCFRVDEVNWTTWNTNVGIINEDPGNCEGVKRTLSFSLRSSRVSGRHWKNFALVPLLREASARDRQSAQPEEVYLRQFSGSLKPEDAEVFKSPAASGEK
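TRPV1-expressing cells were cultured overnight at 35.5C and loaded with Fluo-8 calcium dye for 40 to 90 min at room temperature. After a 10 s baseline, compound was added and calcium influx was read kinetically for 3 min (ex 480/em 520 nm).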
TRPV1 ag: activates the human vanilloid receptor TRPV1 | Q8NER1 | TRPV1-expressing cells, Fluo-8 calcium influx, agonist mode | activation, % at 8.33 µM | hit rate 0.19% among 320,000 | AID 540275; in the data active = activation above about 80%; inconclusive = between about 30% and that limit
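TRPV1-expressing cells were cultured overnight at 35.5C and loaded with Fluo-8 calcium dye for 40 to 90 min at room temperature. After a 10 s baseline, compound was added and calcium influx was read kinetically for 3 min (ex 480/em 520 nm).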
VP16 counter: counter-screen for ROR gamma inhibitors: Gal4-VP16 reporter; Potency, µM (doses to about 53.6 µM), usual class: inhibitors; hit rate 3.5% among 310,000; Drosophila S2 Gal4-VP16 UAS-luciferase, luminescence, 20 h;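 also: Gal4-VP16 expression switched on by copper sulfate through the metallothionein promoter; nearly all actives have a fitted effect of over 50% in size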
RORg inh: inhibitors of mouse ROR gamma transcriptional activity; P51450; Drosophila S2 Gal4-RORgamma UAS-luciferase reporter, 20 h; Potency, µM (titrated, usually from 53.6 µM), actives largely listed as inhibitors; hit rate 5.4% among 310,000; AID 2551; also: nearly all actives have a fitted effect of over 60% in size
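Using a luciferase readout, inhibitors were identified by reduced reporter activity in Drosophila cells coexpressing a copper-inducible Gal4–ROR gamma fusion and UAS-driven Photinus luciferase, incubated 20 hr after 700 uM copper sulfate.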
Of the large screens only hits and unclear results are named; the others gave an inactive call. Unless noted, calls follow the shape of the dose curve; as a rule, active = well fitted curve in the direction sought with a large enough effect; inconclusive = small, poorly fitted or top-dose-only effect, or another doubt; inactive = no such curve, though single readings can be large; an effect the other way counts as inactive or inconclusive.

CC(C)(C)c1cc(NCc2ccccn2)n2ncc(-c3ccccc3)c2n1	TRPV1 ag inconclusive, VP16 counter 1.41µM, RORg inh 0.447µM
CCOc1ccc(/C(CCC(=O)O)=N/NC(=S)NCCc2ccccc2)cc1	VP16 counter inconclusive, RORg inh 7.94µM
COc1ccc2cc(-c3ccccc3)ncc2c1	uPA surface inh inconclusive, TRPV1 PAM inconclusive, VP16 counter inconclusive, RORg inh inconclusive
COc1ccc(-c2ccc(/C=N/NC(=O)c3cccnc3)o2)c([N+](=O)[O-])c1	VP16 counter inconclusive, RORg inh 20µM
Cc1ccc(N(CC(O)CON=C2c3ccccc3-c3ccccc32)S(C)(=O)=O)cc1 (stereo not drawn)	none
S=C(Nc1cccc(Cl)c1Cl)Nn1cnnc1	VP16 counter inconclusive
CC(=O)Nc1ccccc1OC(C)C(=O)NC(C)c1ccc(F)cc1 (stereo not drawn)	none
O=S1(=O)c2cccc3cccc(c23)N1CCBr	none (no result: uPA surface inh)
Cc1c(NC(=O)COC(=O)/C=C/c2cccc(Br)c2)c(=O)n(-c2ccccc2)n1C	none (no result: VP16 counter, RORg inh)
C/C(CC(=O)c1ccccc1)=N\NC(=O)CC#N	VP16 counter inconclusive, RORg inh 4µM
CC/C(O)=C(\C#N)c1nnc2n1CCCCC2	VP16 counter inconclusive, RORg inh 12.6µM (no result: uPA surface inh)
N#Cc1ccccc1/C=N/Nc1nc(-c2ccccc2)c2cc(Cl)ccc2n1	none
CC(C)NC(=O)c1ccc2c3n(nc2c1)-c1ccccc1CO3	uPA surface inh 0.79µM, VP16 counter 4.5µM, RORg inh 4µM
CC(C)Cn1nc(C(=O)Nc2cccc(C(=O)NC3CC3)c2)c2ccccc2c1=O	none (no result: VP16 counter, RORg inh)
O=C(CCc1ccccc1)c1ccc2c(c1)OCCCO2	TRPV1 ag inconclusive
Cc1ccc(S(=O)(=O)Nc2ccc(-c3nnc(SCC#N)n3C)cc2)cc1	none
Clc1ccc(COn2c(-c3ccc(Cl)cc3)nc3ccccc32)cc1	TRPV1 ag inconclusive, RORg inh 11.2µM (no result: uPA surface inh)
NS(=O)(=O)c1ccc(CNC(=O)CCCSc2ccccc2)cc1	TRPV1 ag 84.1 (no result: uPA surface inh)
N#CC1(NC(=O)COC(=O)c2cc(=O)[nH]c3ccccc23)CCCCC1	none (no result: VP16 counter, RORg inh)
COc1ccccc1Sc1nc(-c2ccccn2)ncc1OC	VP16 counter inconclusive, RORg inh 7.9µM
CCNc1ncc2nc(-c3ccc(OC)cc3)c(=O)n(C)c2n1	none (no result: uPA surface inh, TRPV1 PAM, TRPV1 ag)
CCOC(=O)C1=C(C)N(CC)C(=S)NC1c1ccccc1OC(F)F (stereo not drawn)	VP16 counter inconclusive, RORg inh 2µM
COc1ccc(NC(=O)Nc2ccc(Cc3ccncc3)cc2)cc1OC	TRPV1 PAM inconclusive, RORg inh inconclusive
CN1C(=O)/C(=C/c2ccccc2OCc2ccccc2F)NC1=S	TRPV1 ag inconclusive, RORg inh 1.6µM
Cc1cc(=O)n2[nH]cc(-c3ccccc3)c2n1	VP16 counter inconclusive, RORg inh inconclusive
COc1ccc(CN2CCN(C(=O)CC(C)C)CC2)c(OC)c1OC	none
CC(O)C(N)C(=O)O (stereo not drawn)	none (no result: uPA surface inh, TRPV1 PAM, TRPV1 ag)
COCCNc1nnc(SCC(=O)NNC(=O)c2ccccc2)s1	none
Cc1ccc(NNC(=O)C(O)(c2cccc(C(F)(F)F)c2)c2cccc(C(F)(F)F)c2)cc1	VP16 counter inconclusive, RORg inh inconclusive
O=C(NC(=S)Nc1ccccc1N1CCOCC1)c1ccc(-c2cc(Cl)ccc2Cl)o1	VP16 counter 2.5µM, RORg inh 0.89µM
Fc1ccc(N2CCN(C3=Nc4cccc5cccc3c45)CC2)cc1	RORg inh 13µM
Cc1ccc(C)c(NC(=S)NCCc2ccc(S(N)(=O)=O)cc2)c1	none (no result: TRPV1 PAM, TRPV1 ag, VP16 counter, RORg inh)
Cc1ccc(-n2c(CSc3nc(C)cc(C)n3)n[nH]c2=S)cc1	RORg inh 14µM
COc1ccc(NC(C)=O)cc1NC(C)C(=O)Nc1ccc(S(=O)(=O)N2CCCCC2)cc1 (stereo not drawn)	uPA surface inh 3.16µM (no result: VP16 counter, RORg inh)
CC1=NN(C(=O)c2ccc(Cn3nc(C)c([N+](=O)[O-])c3C)cc2)C(O)(C(F)(F)F)C1 (stereo not drawn)	VP16 counter 11µM, RORg inh 11µM
COc1ccc(-c2nnc(SCC(=O)NCC3CCCO3)o2)cc1 (stereo not drawn)	VP16 counter inconclusive, RORg inh 13µM
Nc1ccc(C#Cc2ccccc2)cc1	none
S=C(Nc1ccc(Br)cc1Cl)NN1CCOCC1	VP16 counter 18µM, RORg inh 3.5µM
S=C(NCc1ccco1)N1CCN(c2nc(-c3ccc(Cl)cc3)cs2)CC1	VP16 counter inconclusive, RORg inh 11µM
COc1ccc(NC(=O)c2cc([N+](=O)[O-])ccc2O)cc1	uPA surface inh inconclusive, VP16 counter 2.82µM, RORg inh 2.24µM
Cc1cccc(NC(=S)NC2CCCCCC2)c1C	TRPV1 ag inconclusive, VP16 counter 7.1µM, RORg inh 3.2µM
C=CCn1c(SCC(=O)c2[nH]c(C)c(C(=O)OCC)c2C)nc2scc(-c3ccc(OC)c(OC)c3)c2c1=O	VP16 counter 10µM, RORg inh 10µM
COc1ccc(Cl)cc1NC(=O)C/C(C)=N/NC(=O)c1ccc(O)cc1	VP16 counter inconclusive, RORg inh 8.9µM
Cc1ccc(NC(=O)c2ccc(Cl)cc2[N+](=O)[O-])nc1	none
COc1ccc(C(=O)CC(=O)c2ccc(OC)cc2)cc1	VP16 counter 18µM, RORg inh 13µM
CCOc1cc(NC(=S)NCCCOC)c(OCC)cc1NC(=O)c1cccs1	VP16 counter inconclusive, RORg inh 14µM
O=C(Nc1nccs1)C1CC=CC2CCN(Cc3ccc(Cl)c(Cl)c3)C(=O)C21 (stereo not drawn)	none (no result: uPA surface inh, TRPV1 PAM, TRPV1 ag)
COc1ccccc1Nc1nc(-c2sc(NC(=O)c3ccc([N+](=O)[O-])cc3)nc2C)cs1	RORg inh 4µM (no result: uPA surface inh)
Cc1ccc(-c2csc(N(CCCN(C)C)C(=O)c3ccco3)n2)cc1	VP16 counter 3.5µM, RORg inh 0.63µM
CO/N=C(\C)CCN1CCCc2nc(C)c(C)cc21	none (no result: uPA surface inh, TRPV1 PAM, TRPV1 ag)
NC(N)=N/N=C/c1cc([N+](=O)[O-])ccc1O	none
S=c1[nH]nc(COc2ccc(Cl)cc2)n1Cc1ccco1	VP16 counter inconclusive, RORg inh 3.2µM
Cc1c(C(=O)N/N=C/c2ccc(Cl)cc2)[nH]c2ccc(Cl)cc12	uPA surface inh 0.355µM, VP16 counter 11.2µM, RORg inh 11.2µM
CCCCCCCCCCCCC/C=C/C(O)C(COP(=O)(O)OCCN)NC(=O)CCCCCCCCCCCCCCCCC (stereo not drawn)	none (no result: uPA surface inh, TRPV1 PAM, TRPV1 ag)
O=C(Nc1ccnn1C1CCN(C(=O)Cc2cccc(Cl)c2)CC1)C1CC1	none
O=C1C[C@@H](c2ccc(O)c(O)c2)Oc2cc(O[C@H]3O[C@@H](CO)[C@H](O)[C@@H](O)[C@@H]3O)cc(O)c21	none (no result: uPA surface inh, TRPV1 PAM, TRPV1 ag)
